According to PubChem BioAssay (NCATS):
Records with an inconclusive call do not appear. Some structures have more than one record in an assay (separate samples or runs), and their calls can disagree. Activity calls are given as the source filed them. Calls come from the whole dose curve; as a rule, active = well fitted curve in the direction sought with a large enough effect; inconclusive = small, poorly fitted or top-dose-only effect, or another doubt; inactive = no such curve, though single readings can be large; an effect the other way counts as inactive or inconclusive.

Columns and labels:
NIH3T3 = experiment: qHTS assay to identify novel small-molecules to repurpose for Merkel cell carcinoma treatment (AID 1296009); conditions: MCC and control cell lines, CellTiter-Glo viability, 72 h; at 44.8 µM (top of the series) unless noted; note: nearly all actives have a fitted effect of over 60% in size; note: potency is the fitted concentration of half-maximal effect
Outline: (§1)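 Cells were incubated with compound for 72 hr at 37 degree celsius before CellTiter-Glo addition. Luminescence was normalized with no-cell wells as full cytotoxicity and DMSO as baseline.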

UISO = experiment: as above; conditions: MCC and control cell lines, CellTiter-Glo viability, 72 h; series mostly up to 46 µM
Outline: as §1

WaGa = experiment: as above; conditions: MCC and control cell lines, CellTiter-Glo viability, 72 h; series mostly up to 46 µM
Outline: as §1

C33A = experiment: Primary qHTS to identify gynecologic anti-cancer compounds using libraries of approved drugs and bioactive compounds (AID 1345084); conditions: Gynecologic cancer cell panel viability, ATPlite luminescence, 48 h; series mostly up to 57.5 µM; note: nearly all actives have a fitted effect of over 55% in size
Outline: (§2)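 Luminescence from the ATPlite ATP-monitoring reagent indicates viable cell number; lower signal means cytotoxicity. Cells received compound 16 h after seeding and were exposed for 48 h across five concentrations.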

CAOV3 = experiment: as above; conditions: Gynecologic cancer cell panel viability, ATPlite luminescence, 48 h; series mostly up to 57.5 µM
Outline: as §2

CASKI = experiment: as above; conditions: Gynecologic cancer cell panel viability, ATPlite luminescence, 48 h; series mostly up to 57.5 µM
Outline: as §2

Es-2 = experiment: as above; conditions: Gynecologic cancer cell panel viability, ATPlite luminescence, 48 h; series mostly up to 57.5 µM
Outline: as §2

HeLa = experiment: as above; conditions: Gynecologic cancer cell panel viability, ATPlite luminescence, 48 h; series mostly up to 57.5 µM
Outline: as §2

OV90 = experiment: as above; conditions: Gynecologic cancer cell panel viability, ATPlite luminescence, 48 h; series mostly up to 57.5 µM
Outline: as §2

PA-1 = experiment: as above; conditions: Gynecologic cancer cell panel viability, ATPlite luminescence, 48 h; series mostly up to 57.5 µM
Outline: as §2

SKOV3 = experiment: as above; conditions: Gynecologic cancer cell panel viability, ATPlite luminescence, 48 h; series mostly up to 57.5 µM
Outline: as §2

Tov-21-G = experiment: as above; conditions: Gynecologic cancer cell panel viability, ATPlite luminescence, 48 h; series mostly up to 57.5 µM
Outline: as §2

Tov112D = experiment: as above; conditions: Gynecologic cancer cell panel viability, ATPlite luminescence, 48 h; series mostly up to 57.5 µM
Outline: as §2

[1] = Drug repurposing screens with cells derived from glioblastoma tumor samples (AID 1345199); conditions: GBM patient neurospheres viability, ATP luminescence, 48 h; note: nearly all actives have a fitted effect of over 40% in size; note: potency is the fitted concentration of half-maximal effect
Outline: (§3)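 Four patient lines of CD133+ GBM neurospheres were screened at several concentrations; hits were retested in those lines plus three slower-growing GBM lines, using 48-hour treatment and ATP-based viability.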

astro = experiment: as above; conditions: viability, ATP luminescence, 48 h; series mostly up to 45.9 µM
Outline: as §3

Hek293T = experiment: Primary qHTS to identify gynecologic anti-cancer compounds using libraries of approved drugs and bioactive compounds (AID 1345084); conditions: Gynecologic cancer cell panel viability, ATPlite luminescence, 48 h, control line for the selectivity index; series mostly up to 57.5 µM; note: nearly all actives have a fitted effect of over 55% in size
Outline: as §2

JEG-3 = experiment: as above; conditions: Gynecologic cancer cell panel viability, ATPlite luminescence, 48 h; series mostly up to 57.5 µM
Outline: as §2

[2] = qHTS assay to identify inhibitors of the type 1 interferon - major histocompatibility complex class I in skeletal muscle: Counter screen cell viability and HiBit confirmation (AID 1347412); conditions: iHSKM muscle cells + IFN-b, HiBiT or CellTiter-Glo, 24 h; Potency: HiBiT; Viability, at 45.9 µM (top of the series); note: nearly all actives have a fitted effect of over 60% in size
Outline: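 HLA-B*08:01–HiBiT knock-in immortalized human myoblasts (C25cl48) stimulated with 4.0 ng/ml human IFN-beta and dosed with compound in a 12-point 1:3 titration (top final 46 uM). After 24 hrs at 37 C, HiBiT lytic luminescence or CellTiter Glo ATP read out.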

[3] = at 45.9 µM (top of the series), tumour line B
[4] = at 45.9 µM (top of the series), tumour line D
[5] = at 46 µM (top of the series), tumour line A
% is set by controls: 0 for no effect and ±100 for the full control effect.

CCCC1CCCCN1 (stereo not drawn)
inactive: outcome (NIH3T3) | Potency (UISO) | Potency (WaGa) | Potency (C33A) | Potency (CAOV3) | Potency (CASKI) | Potency (Es-2) | Potency (HeLa) | Potency (OV90) | Potency (PA-1) | Potency (SKOV3) | Potency (Tov-21-G) | Potency (Tov112D) | activity, negative = cell killing [1, 3] -22.5% | activity, negative = cell killing [1, 4] -32.7% | Potency (astro)

NN=C(N)N
inactive: Potency (UISO) | Potency (WaGa) | Potency (C33A) | Potency (CAOV3) | Potency (CASKI) | Potency (Es-2) | Potency (HeLa) | Potency (Hek293T) | Potency (JEG-3) | Potency (OV90) | Potency (PA-1) | Potency (SKOV3) | Potency (Tov-21-G) | Potency (Tov112D) | activity, negative = cell killing [1, 3] -4.67% | activity, negative = cell killing [1, 4] 9.02% | activity, negative = cell killing [1, 5] -2.8% | Potency (astro)

CN(C)CCc1ccc(O)cc1
inactive: Potency (UISO) | Potency (WaGa) | Potency (C33A) | Potency (CAOV3) | Potency (CASKI) | Potency (Es-2) | Potency (HeLa) | Potency (Hek293T) | Potency (JEG-3) | Potency (PA-1) | Potency (SKOV3) | Potency (Tov-21-G) | Potency (Tov112D) | activity, negative = cell killing [1, 3] -0.64% | activity, negative = cell killing [1, 4] -12.6%

C[C@@H]1[C@@H](CC(C[C@H]2O[C@@H]3O[C@]4(C)CC[C@@H]5[C@H](C)CC[C@@H]([C@H]2C)[C@@]35OO4)C[S+](=O)([O-])c2ccc(COC(=O)N(C)C)cc2)O[C@@H]2O[C@]3(C)CC[C@H]4[C@H](C)CC[C@@H]1[C@@]24OO3 (stereo partly drawn)
active: Potency (UISO) 0.526 µM

Cn1c(CCCC(=O)O)nc2cc(N(CCCl)CCCl)ccc21
inactive: Potency (UISO) | Potency (C33A) | Potency (CAOV3) | Potency (CASKI) | Potency (Es-2) | Potency (HeLa) | Potency (Hek293T) | Potency (OV90) | Potency (PA-1) | Potency (SKOV3) | Potency (Tov-21-G) | Potency (Tov112D) | activity, negative = cell killing [1, 3] -8.98% | activity, negative = cell killing [1, 4] -16.3%
18.8 µM (active) and inactive: Potency (WaGa)

C[C@@H]1[C@@H](C(=O)C[C@H]2O[C@@H]3O[C@]4(C)CC[C@@H]5[C@H](C)CC[C@@H]([C@H]2C)[C@@]35OO4)O[C@@H]2O[C@]3(C)CC[C@H]4[C@H](C)CC[C@@H]1[C@@]24OO3
active: Potency (UISO) 0.372 µM | Potency (WaGa) 2.64 µM

Cc1ccc(-c2nc3ccc(C)cn3c2CC(=O)N(C)C)cc1
inactive: Potency (UISO) | Potency (WaGa) | Potency (C33A) | Potency (CAOV3) | Potency (CASKI) | Potency (Es-2) | Potency (HeLa) | Potency (Hek293T) | Potency (JEG-3) | Potency (OV90) | Potency (PA-1) | Potency (SKOV3) | Potency (Tov-21-G) | Potency (Tov112D) | activity, negative = cell killing [1, 3] -10.9% | activity, negative = cell killing [1, 4] 2.33% | activity, negative = cell killing [1, 5] -24.8% | Potency (astro)

NP(N)(=O)NC(=O)c1ccc(F)cc1
inactive: Potency (UISO) | Potency (WaGa) | Potency (C33A) | Potency (CAOV3) | Potency (CASKI) | Potency (Es-2) | Potency (HeLa) | Potency (Hek293T) | Potency (OV90) | Potency (PA-1) | Potency (SKOV3) | Potency (Tov-21-G) | Potency (Tov112D) | activity, negative = cell killing [1, 3] -10% | activity, negative = cell killing [1, 4] -14.8% | activity, negative = cell killing [1, 5] -25.8%

COC[C@H]1OC(=O)c2coc3c2[C@@]1(C)C1=C(C3=O)C2CCC(=O)[C@@]2(C)C[C@H]1OC(C)=O (stereo partly drawn)
active: Potency (WaGa) 8.33 µM
inactive: Potency (UISO) | Potency (C33A) | Potency (CAOV3) | Potency (CASKI) | Potency (Es-2) | Potency (HeLa) | Potency (Hek293T) | Potency (JEG-3) | Potency (OV90) | Potency (Tov-21-G) | Potency (Tov112D) | Potency [2]

N[C@@H](Cc1ccc(Oc2cc(I)c(O)c(I)c2)c(I)c1)C(=O)O
inactive: Potency (UISO) | Potency (WaGa) | Potency (C33A) | Potency (CAOV3) | Potency (CASKI) | Potency (Es-2) | Potency (HeLa) | Potency (Hek293T) | Potency (JEG-3) | Potency (OV90) | Potency (PA-1) | Potency (SKOV3) | Potency (Tov-21-G) | Potency (Tov112D) | activity, negative = cell killing [1, 3] -6.2% | activity, negative = cell killing [1, 4] -17.5% | activity, negative = cell killing [1, 5] -27.6%

O=C(O)C(=O)c1cn(Cc2ccccc2)c2ccc(-c3ccc(OC(F)(F)F)cc3)cc12
inactive: Potency (UISO) | Potency (WaGa) | Potency (C33A) | Potency (CAOV3) | Potency (CASKI) | Potency (Es-2) | Potency (HeLa) | Potency (Hek293T) | Potency (OV90) | Potency (PA-1) | Potency (SKOV3) | Potency (Tov-21-G) | Potency (Tov112D)

CCCN1CCC[C@@H]2Cc3nc(N)ncc3C[C@H]21
inactive: Potency (WaGa) | Potency (C33A) | Potency (CAOV3) | Potency (CASKI) | Potency (Es-2) | Potency (HeLa) | Potency (Hek293T) | Potency (JEG-3) | Potency (OV90) | Potency (PA-1) | Potency (SKOV3) | Potency (Tov-21-G) | Potency (Tov112D) | activity, negative = cell killing [1, 3] -7.67% | activity, negative = cell killing [1, 4] -0.18%
active: Potency (UISO) 29.9 µM

CC(O)(CS(=O)(=O)c1ccc(F)cc1)C(=O)Nc1ccc(C#N)c(C(F)(F)F)c1 (stereo not drawn)
active: Potency (WaGa) 8.33 µM
inactive: outcome (NIH3T3) | Potency (C33A) | Potency (CAOV3) | Potency (CASKI) | Potency (Es-2) | Potency (HeLa) | Potency (Hek293T) | Potency (OV90) | Potency (PA-1) | Potency (SKOV3) | Potency (Tov-21-G) | Potency (Tov112D)

COc1ccc(C(=O)c2c(C)n(CCN3CCOCC3)c3ccccc23)cc1
inactive: outcome (NIH3T3) | Potency (UISO) | Potency (WaGa) | Potency (C33A) | Potency (CASKI) | Potency (Es-2) | Potency (HeLa) | Potency (Hek293T) | Potency (JEG-3) | Potency (OV90) | Potency (PA-1) | Potency (Tov-21-G) | Potency (Tov112D) | activity, negative = cell killing [1, 3] -14.8% | activity, negative = cell killing [1, 4] -16% | Potency (astro)

COC[C@@H](NC(C)=O)C(=O)NCc1ccccc1
inactive: Potency (UISO) | Potency (WaGa) | Potency (C33A) | Potency (CAOV3) | Potency (CASKI) | Potency (Es-2) | Potency (HeLa) | Potency (Hek293T) | Potency (JEG-3) | Potency (OV90) | Potency (PA-1) | Potency (SKOV3) | Potency (Tov-21-G) | Potency (Tov112D)

Cc1cccc(C)c1NC1=NCCCS1
inactive: Potency (UISO) | Potency (WaGa) | Potency (C33A) | Potency (CAOV3) | Potency (CASKI) | Potency (Es-2) | Potency (HeLa) | Potency (Hek293T) | Potency (OV90) | Potency (PA-1) | Potency (SKOV3) | Potency (Tov-21-G) | Potency (Tov112D) | activity, negative = cell killing [1, 3] -12.3%
active: Potency ([1]; tumour line A) 17.8 µM
